Active and inactive are the calls of the source.
Experiments:
[1] = small molecules captured by biotinylated probe aFSTL3 – biochemical, small-molecule microarray, fluorescence 635/667, stem cell growth factor project, primary screen (AID 1064); settings: higher = more signal;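 also: measures binding of the biotinylated anti-FSTL3 antibody to printed compounds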
[2] = binders from COS7 lysate, DM2A8 probe, primary screen, torsin A project, cell lysate, small-molecule microarray, fluorescence 635/667 (AID 1065); settings: higher = more signal, COS7 lysate expressing mutant human TOR1A
[3] = small molecules captured by biotinylated probe aFGF2 – biochemical, small-molecule microarray, fluorescence 635/667, stem cell growth factor project, primary screen (AID 1067); settings: higher = more signal;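 also: measures binding of biotinylated aFGF2 protein to printed compounds on slides; z-score merges feature fluorescence and signal-to-noise across triplicate slides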
[4] = small molecules captured by biotinylated probe aFGF10 – biochemical, small-molecule microarray, fluorescence 635/667, stem cell growth factor project, primary screen (AID 1071); settings: higher = more signal;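 also: score merges 667 nm spot intensity and signal to noise from triplicate slides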
[5] = molecular target: Neurogenic locus notch homolog protein 2 (Homo sapiens) (UniProt Q04721); assay: small molecules binding Notch2 protein – biochemical, small-molecule microarray, 635 nm fluorescence, stem cell growth factors, primary screen (AID 1073); settings: higher = more signal
Sequence of Neurogenic locus notch homolog protein 2 (Homo sapiens) (Q04721 whole entry, looked up, canonical isoform): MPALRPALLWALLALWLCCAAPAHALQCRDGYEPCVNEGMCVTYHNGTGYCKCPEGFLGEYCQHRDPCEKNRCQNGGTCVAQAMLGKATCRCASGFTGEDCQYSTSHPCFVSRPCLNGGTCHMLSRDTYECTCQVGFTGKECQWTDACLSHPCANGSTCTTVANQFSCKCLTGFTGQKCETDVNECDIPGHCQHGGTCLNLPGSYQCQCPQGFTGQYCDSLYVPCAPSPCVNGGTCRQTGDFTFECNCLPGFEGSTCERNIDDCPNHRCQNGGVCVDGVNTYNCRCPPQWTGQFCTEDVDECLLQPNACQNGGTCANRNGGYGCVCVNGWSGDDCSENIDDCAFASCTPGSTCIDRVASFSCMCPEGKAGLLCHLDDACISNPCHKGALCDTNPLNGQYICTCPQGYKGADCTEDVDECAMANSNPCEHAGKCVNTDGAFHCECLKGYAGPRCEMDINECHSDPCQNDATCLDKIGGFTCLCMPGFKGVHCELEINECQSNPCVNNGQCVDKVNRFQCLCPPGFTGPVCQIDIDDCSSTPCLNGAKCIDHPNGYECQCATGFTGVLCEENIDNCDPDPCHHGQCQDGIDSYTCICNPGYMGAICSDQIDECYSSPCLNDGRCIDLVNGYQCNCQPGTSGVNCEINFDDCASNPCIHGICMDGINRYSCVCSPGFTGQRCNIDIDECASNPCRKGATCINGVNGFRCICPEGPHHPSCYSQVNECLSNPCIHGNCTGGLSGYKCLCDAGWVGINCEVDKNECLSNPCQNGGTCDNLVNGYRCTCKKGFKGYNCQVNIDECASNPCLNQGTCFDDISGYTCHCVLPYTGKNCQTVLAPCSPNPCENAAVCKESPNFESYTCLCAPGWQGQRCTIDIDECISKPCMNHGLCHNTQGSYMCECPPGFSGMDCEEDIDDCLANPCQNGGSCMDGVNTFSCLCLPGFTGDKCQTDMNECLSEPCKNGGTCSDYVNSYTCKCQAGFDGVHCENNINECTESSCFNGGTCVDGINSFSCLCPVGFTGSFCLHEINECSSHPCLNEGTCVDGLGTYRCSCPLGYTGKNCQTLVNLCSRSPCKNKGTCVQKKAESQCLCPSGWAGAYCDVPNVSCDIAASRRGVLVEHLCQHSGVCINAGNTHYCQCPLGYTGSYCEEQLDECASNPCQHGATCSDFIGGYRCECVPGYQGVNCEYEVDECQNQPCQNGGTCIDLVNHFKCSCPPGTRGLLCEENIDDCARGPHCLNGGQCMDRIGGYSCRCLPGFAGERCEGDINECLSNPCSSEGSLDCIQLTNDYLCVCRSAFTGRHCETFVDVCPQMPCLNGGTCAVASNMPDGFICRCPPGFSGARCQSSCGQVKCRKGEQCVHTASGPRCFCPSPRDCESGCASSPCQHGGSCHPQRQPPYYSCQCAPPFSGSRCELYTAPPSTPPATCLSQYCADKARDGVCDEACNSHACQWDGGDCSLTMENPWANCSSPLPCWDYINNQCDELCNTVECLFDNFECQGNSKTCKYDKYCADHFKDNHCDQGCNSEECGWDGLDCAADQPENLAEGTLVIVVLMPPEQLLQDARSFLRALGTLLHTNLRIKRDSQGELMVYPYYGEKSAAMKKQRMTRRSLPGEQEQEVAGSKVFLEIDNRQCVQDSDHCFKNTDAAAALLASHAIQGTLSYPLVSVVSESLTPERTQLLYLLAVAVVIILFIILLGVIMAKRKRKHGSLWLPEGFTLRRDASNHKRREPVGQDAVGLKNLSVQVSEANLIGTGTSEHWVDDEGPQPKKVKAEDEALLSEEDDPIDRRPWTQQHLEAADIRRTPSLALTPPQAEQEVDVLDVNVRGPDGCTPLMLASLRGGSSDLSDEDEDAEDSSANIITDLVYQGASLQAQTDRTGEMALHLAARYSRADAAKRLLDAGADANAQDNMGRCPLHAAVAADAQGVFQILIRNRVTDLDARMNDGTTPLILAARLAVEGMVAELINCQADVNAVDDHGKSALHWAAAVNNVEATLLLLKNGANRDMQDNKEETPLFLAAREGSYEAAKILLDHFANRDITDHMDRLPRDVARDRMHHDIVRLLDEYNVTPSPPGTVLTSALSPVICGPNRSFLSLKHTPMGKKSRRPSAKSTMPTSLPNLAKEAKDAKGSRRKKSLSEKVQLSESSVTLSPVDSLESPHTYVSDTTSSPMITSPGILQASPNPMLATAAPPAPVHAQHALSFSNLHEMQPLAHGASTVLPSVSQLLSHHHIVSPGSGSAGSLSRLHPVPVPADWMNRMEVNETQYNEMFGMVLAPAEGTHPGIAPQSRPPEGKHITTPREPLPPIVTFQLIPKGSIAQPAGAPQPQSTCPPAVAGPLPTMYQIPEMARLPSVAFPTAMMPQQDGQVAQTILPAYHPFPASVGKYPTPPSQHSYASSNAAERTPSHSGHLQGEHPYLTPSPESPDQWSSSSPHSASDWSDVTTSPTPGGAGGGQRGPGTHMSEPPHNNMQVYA

[6] = molecular target: Pro-neuregulin-1, membrane-bound isoform (Homo sapiens) (UniProt Q02297); assay: small molecules binding neuregulin-1 protein – biochemical, small-molecule microarray, fluorescence 635/667, psychiatric disease protein project, primary screen (AID 1075); settings: NRG1 binding, 635 nm fluorescence, higher = more signal;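 also: score combines 667 nm spot fluorescence with signal to noise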
[7] = tested on: Neuregulin-1 EGF-like domain; assay: small molecules binding NRG1 EGF domain – biochemical, small-molecule microarray, 635 nm fluorescence, primary screen (AID 1081); settings: higher = more signal;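 also: binding of the protein to compounds printed on small-molecule microarray slides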
[8] = FRG1 expression reporter modulators in myotubes – cell-based, C2C12 myotubes, firefly/Renilla luciferase, luminescence, FRG1 inhibition for FSHD, primary screen (AID 1084); settings: FRG1 promoter luciferase, higher = more signal, called active from +8 up or from −8 down
[9] = small molecules captured by biotinylated probe aFST – biochemical, small-molecule microarray, fluorescence 635/667, stem cell growth factor project, primary screen (AID 1086); settings: higher = more signal;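 also: score merges 667 nm fluorescence with signal-to-noise of each printed compound spot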
[10] = binders of probe aHhip on microarray, primary screen, stem cell growth factor project, biochemical, small-molecule microarray, fluorescence 635/667 (AID 1087); settings: higher = more signal;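 also: score merges spot fluorescence at 667nm with spot signal to noise ratio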
[11] = tested on: PRMT1 (protein arginine N-methyltransferase 1); assay: small molecules binding arginine methyltransferase PRMT1 – biochemical, small-molecule microarray, 635 nm fluorescence, primary screen (AID 1088); settings: higher = more signal;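 also: binding of Prmt1 protein to compounds spotted on small-molecule microarray slides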
[12] = growth effects on S. cerevisiae YJM789 – YJM789 clinical isolate, OD600, 24 h, basal, primary screen (AID 1089); settings: higher = more signal, called active from +8 up or from −8 down;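 also: growth of clinical yeast isolate S. cerevisiae YJM 789 seeded 1000 cells per well; test concentration not given here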
[13] = S. pombe growth modifiers, basal conditions – strain 972, OD600, 24 h, no modulator, primary screen (AID 1090);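 also: basal condition with compound alone and no growth modifier present; test concentration not given here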; settings: S. pombe 972 growth, higher = more signal, called active from +8 up or from −8 down
[14] = budding yeast growth modifiers under rapamycin – strain BY4716, OD600, 96 h, primary screen (AID 1091); also: test concentration not given here; settings: S. cerevisiae BY4716 + rapamycin, higher = more signal, called active from +8 up or from −8 down
[15] = molecular target: Torsin-1A-interacting protein 2 (Homo sapiens) (UniProt Q8NFQ8); assay: small molecules binding lysate-expressed LULL1 – cell lysate, human LULL1 lysate, 635/667 nm fluorescence, primary screen (AID 1092); settings: small-molecule microarray, hLULL1 lysate binding, 635 nm fluorescence; higher = more signal;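 also: probe is lysate of COS7 cells overexpressing human LULL1; score merges per-feature 667 nm fluorescence with signal-to-noise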
[16] = optical density change of DRC41 E. coli – strain DRC41, OD650, 24 h, E. coli filamentation project, primary screen (AID 1093);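 also: MC1000 strain lacking acrAB efflux and sulA so SOS filamentation is blocked; test concentration not given here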; settings: E. coli DRC41 growth, higher = more signal, called active from +8 up or from −8 down
[17] = probe aLefty2 binding to arrayed compounds – biochemical, biotinylated probe, 635/667 nm fluorescence, primary screen (AID 1094); settings: small-molecule microarray, higher = more signal;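 also: score merges spot fluorescence near 667 nm with spot signal-to-noise ratio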
[18] = tested on: Noggin (protein binding on small-molecule microarray); assay: small molecules binding Noggin protein – biochemical, 635/667 nm fluorescence, primary screen (AID 1095); settings: 635 nm fluorescence, higher = more signal;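 also: score merges 667 nm feature fluorescence with signal to noise over triplicate slides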
[19] = molecular target: Neurogenic locus notch homolog protein 3 (Homo sapiens) (UniProt Q9UM47); assay: small molecules binding NOTCH3 protein – biochemical, 635/667 nm fluorescence, primary screen (AID 1096); settings: small-molecule microarray, 635 nm fluorescence, higher = more signal
Sequence of Neurogenic locus notch homolog protein 3 (Homo sapiens) (Q9UM47 whole entry, looked up): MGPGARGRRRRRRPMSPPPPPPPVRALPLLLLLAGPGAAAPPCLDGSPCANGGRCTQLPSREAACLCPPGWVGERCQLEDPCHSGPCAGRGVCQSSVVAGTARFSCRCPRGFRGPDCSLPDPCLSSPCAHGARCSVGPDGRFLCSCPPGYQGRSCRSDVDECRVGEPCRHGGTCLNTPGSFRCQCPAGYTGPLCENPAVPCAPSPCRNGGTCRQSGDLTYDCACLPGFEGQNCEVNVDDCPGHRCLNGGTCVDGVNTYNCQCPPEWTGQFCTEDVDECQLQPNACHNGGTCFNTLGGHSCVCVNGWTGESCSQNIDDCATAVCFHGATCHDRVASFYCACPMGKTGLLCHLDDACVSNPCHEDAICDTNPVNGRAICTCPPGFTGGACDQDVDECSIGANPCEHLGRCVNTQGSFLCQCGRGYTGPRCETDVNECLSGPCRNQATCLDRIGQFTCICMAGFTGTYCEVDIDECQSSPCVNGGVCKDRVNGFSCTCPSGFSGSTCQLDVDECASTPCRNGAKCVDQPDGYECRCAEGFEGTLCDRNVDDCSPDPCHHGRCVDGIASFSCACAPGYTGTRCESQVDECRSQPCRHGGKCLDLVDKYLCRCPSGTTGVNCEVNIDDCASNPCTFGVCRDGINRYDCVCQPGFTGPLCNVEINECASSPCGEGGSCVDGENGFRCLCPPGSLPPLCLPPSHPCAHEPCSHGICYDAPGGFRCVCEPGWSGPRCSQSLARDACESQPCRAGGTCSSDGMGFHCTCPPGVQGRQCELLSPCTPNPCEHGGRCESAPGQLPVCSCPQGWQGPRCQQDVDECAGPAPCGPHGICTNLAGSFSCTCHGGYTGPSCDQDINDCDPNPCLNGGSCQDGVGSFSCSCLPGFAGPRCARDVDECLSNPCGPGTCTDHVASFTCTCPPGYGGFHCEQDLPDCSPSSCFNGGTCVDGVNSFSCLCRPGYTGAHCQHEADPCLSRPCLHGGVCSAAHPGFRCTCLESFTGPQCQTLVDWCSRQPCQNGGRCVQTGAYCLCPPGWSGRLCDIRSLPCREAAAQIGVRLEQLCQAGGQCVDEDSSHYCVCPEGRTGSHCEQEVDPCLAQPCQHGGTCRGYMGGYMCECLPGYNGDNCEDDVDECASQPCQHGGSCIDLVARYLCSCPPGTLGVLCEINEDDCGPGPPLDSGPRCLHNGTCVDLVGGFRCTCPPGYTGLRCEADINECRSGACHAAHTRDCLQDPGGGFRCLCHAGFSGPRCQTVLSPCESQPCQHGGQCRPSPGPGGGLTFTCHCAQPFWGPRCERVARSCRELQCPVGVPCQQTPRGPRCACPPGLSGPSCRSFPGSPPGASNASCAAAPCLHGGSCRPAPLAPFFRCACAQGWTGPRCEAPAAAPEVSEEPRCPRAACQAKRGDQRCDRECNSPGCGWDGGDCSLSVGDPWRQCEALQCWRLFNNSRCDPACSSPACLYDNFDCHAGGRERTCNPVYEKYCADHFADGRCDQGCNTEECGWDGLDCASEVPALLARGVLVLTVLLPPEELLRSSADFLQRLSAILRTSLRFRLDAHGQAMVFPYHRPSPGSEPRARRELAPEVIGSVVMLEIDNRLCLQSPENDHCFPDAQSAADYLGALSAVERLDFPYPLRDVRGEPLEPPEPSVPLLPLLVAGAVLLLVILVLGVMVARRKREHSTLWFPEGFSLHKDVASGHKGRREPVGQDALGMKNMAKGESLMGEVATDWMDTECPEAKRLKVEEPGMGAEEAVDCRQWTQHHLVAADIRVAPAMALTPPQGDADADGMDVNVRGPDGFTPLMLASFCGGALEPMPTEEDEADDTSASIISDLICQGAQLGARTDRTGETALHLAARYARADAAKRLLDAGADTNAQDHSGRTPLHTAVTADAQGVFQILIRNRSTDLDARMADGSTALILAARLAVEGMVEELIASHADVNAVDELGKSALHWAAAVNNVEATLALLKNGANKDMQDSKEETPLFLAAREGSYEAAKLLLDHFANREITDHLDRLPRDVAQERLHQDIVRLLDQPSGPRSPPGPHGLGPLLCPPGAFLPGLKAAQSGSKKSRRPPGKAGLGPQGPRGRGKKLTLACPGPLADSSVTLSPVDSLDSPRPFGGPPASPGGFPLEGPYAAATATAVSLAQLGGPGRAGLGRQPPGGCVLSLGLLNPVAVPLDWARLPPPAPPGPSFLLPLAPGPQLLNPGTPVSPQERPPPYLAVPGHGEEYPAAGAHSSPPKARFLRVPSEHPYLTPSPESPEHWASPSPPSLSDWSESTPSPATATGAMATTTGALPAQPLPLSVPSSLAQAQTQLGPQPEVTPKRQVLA

[20] = probe aEGFR binding to arrayed compounds – biochemical, biotinylated probe, 635/667 nm fluorescence, primary screen (AID 1097); settings: small-molecule microarray, higher = more signal;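 also: probe is a biotinylated anti-EGFR antibody binding compounds printed on slides; score combines fluorescence near 667 nm and signal to noise of each spot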

Row | SMILES | composite z-score [1] | composite z-score [2] | composite z-score [3] | composite z-score [4] | composite z-score [5] | composite z-score [6] | composite z-score [7] | z-score [8] | composite z-score [9] | composite z-score [10] | composite z-score [11] | z-score [12] | z-score [13] | z-score [14] | composite z-score [15] | z-score [16] | composite z-score [17] | composite z-score [18] | composite z-score [19] | composite z-score [20]
1 | CC(=O)NCCCC[C@@H]1NC(=O)[C@@H]2C[C@H](C(=O)NCCCCN(C)C)[C@H](c3cccc(OCCO)c3)N2C1=O | 0.123 | 0.537 | -0.108 | -0.107 | -0.569 | -0.283 | 1.12 | 3.26 (inactive) | 0.571 | -0.236 | 0.558 | -0.546 (inactive) | 0.595 (inactive) | -0.789 (inactive) | 1.51 | 0.187 (inactive) | -0.0124 | -0.104 | 0.465 | -0.127
2 | Cc1ccc(S[C@]2(C(=O)NCCN3CCOCC3)CC(=O)N(Cc3ccccc3Cl)[C@@H]2c2ccc(CO)cc2)cc1 | 0.268 | -0.159 | -0.0083 | 0.701 | -0.32 | 0.956 | 1.15 | -0.0709 (inactive) | -0.0909 | -0.0994 | -0.241 | -1.17 (inactive) | -0.895 (inactive) | -0.812 (inactive) | 3.07 | 0.149 (inactive) | -0.057 | -0.157 | 0.201 | -0.128
3 | O=C(NCc1ccc(F)cc1)[C@H]1C[C@H]2C(=O)N[C@@H](Cc3ccccc3)C(=O)N2[C@H]1c1ccc(O)cc1 | 1.12 | 0.949 | -0.185 | -0.685 | -0.878 | -0.242 | 1.2 | 1.1 (inactive) | -0.823 | -0.0645 | 0.53 | 0.839 (inactive) | 0.247 (inactive) | 2.14 (inactive) | 2.34 | 0.675 (inactive) | -0.118 | 0.223 | -0.75 | -0.268
4 | COc1ccc(C(=O)Nc2ccc(CN3C(=O)[C@@]4(O[C@@H](CCO)[C@H]([Si](C)(C)c5ccc(OC)cc5)[C@H]4C)c4ccccc43)cc2)cc1 | -0.0338 | 0.623 | -0.113 | 0.187 | 0.912 | 1.22 | 1.1 | -3.12 (inactive) | 0.25 | -0.0645 | 1.54 | -0.81 (inactive) | -7.92 (inactive) | 0.495 (inactive) | 1.4 | 0.0243 (inactive) | 0.0217 | 1.49 | 1.08 | -0.0774
5 | O=C(O)[C@@]1(CCS(=O)(=O)c2ccccc2)COC(c2ccc(OCCCO)cc2)=N1 | 0.803 | -0.715 | -0.196 | -0.0573 | -0.243 | 0.964 | 1.35 | 0.143 (inactive) | -0.0694 | 0.35 | -0.16 | 0.608 (inactive) | -2.3 (inactive) | -0.717 (inactive) | 2.76 | -0.16 (inactive) | 0.188 | -0.754 | -0.395 | -0.0828

Source: PubChem BioAssay
